In the supplement of paper PMC4466140:

Key:
Test in all cases: SPOT peptide array binding signal intensity (averaged, normalized) (arbitrary units (background-subtracted, floor 0; scale differs between SH3 domains)); higher = stronger binding of the SH3 domain to the peptide
AgAbp1 = target: AgAbp1
Outline: (§1)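 Peptides were synthetic 15-mers on cellulose membranes, with every cysteine replaced by serine. They were incubated overnight at 4°C with GST-SH3 domains from four yeast species at 10 μg/ml in TBS-based blocking buffer. Binding signal, the replicate-averaged normalized and background-subtracted spot intensity, is in arbitrary units that differ between domains.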

AgBbc1 = target: AgBbc1
Outline: as §1

AgBem1-D1 = target: AgBem1-D1
Outline: as §1

AgBzz1-D1 = target: AgBzz1-D1
Outline: as §1

AgBzz1-D2 = target: AgBzz1-D2
Outline: as §1

AgCyk3 = target: AgCyk3
Outline: as §1

AgFus1 = target: AgFus1
Outline: as §1

AgHof1 = target: AgHof1
Outline: as §1

AgHse1 = target: AgHse1
Outline: as §1

AgLsb1 = target: AgLsb1
Outline: as §1

AgLsb4 = target: AgLsb4
Outline: as §1

AgMyo5 = target: AgMyo5
Outline: as §1

AgNbp2 = target: AgNbp2
Outline: as §1

AgRvs167 = target: AgRvs167
Outline: as §1

AgSho1 = target: AgSho1
Outline: as §1

AgSla1-D1-D2 = target: AgSla1-D1-D2
Outline: as §1

AgSla1-D3 = target: AgSla1-D3
Outline: as §1

CaAbp1-D1 = target: CaAbp1-D1
Outline: as §1

CaAbp1-D2 = target: CaAbp1-D2
Outline: as §1

CaBbc1 = target: CaBbc1
Outline: as §1

CaBem1-D1 = target: CaBem1-D1
Outline: as §1

CaBzz1-D1 = target: CaBzz1-D1
Outline: as §1

CaBzz1-D2 = target: CaBzz1-D2
Outline: as §1

CaCyk3 = target: CaCyk3
Outline: as §1

CaFus1 = target: CaFus1
Outline: as §1

CaHof1 = target: CaHof1
Outline: as §1

CaHse1 = target: CaHse1
Outline: as §1

CaLsb1 = target: CaLsb1
Outline: as §1

CaLsb4 = target: CaLsb4
Outline: as §1

CaMyo5 = target: CaMyo5
Outline: as §1

CaNbp2 = target: CaNbp2
Outline: as §1

CaRvs167 = target: CaRvs167
Outline: as §1

CaRvs167-3 = target: CaRvs167-3
Outline: as §1

CaSho1 = target: CaSho1
Outline: as §1

CaSla1-D1-D2 = target: CaSla1-D1-D2
Outline: as §1

CaSla1-D3 = target: CaSla1-D3
Outline: as §1

ScAbp1 = target: ScAbp1
Outline: as §1

ScBbc1 = target: ScBbc1
Outline: as §1

ScBem1-D1 = target: ScBem1-D1
Outline: as §1

ScBzz1-D1 = target: ScBzz1-D1
Outline: as §1

ScBzz1-D2 = target: ScBzz1-D2
Outline: as §1

ScCyk3 = target: ScCyk3
Outline: as §1

ScFus1 = target: ScFus1
Outline: as §1

ScHof1 = target: ScHof1
Outline: as §1

ScHse1 = target: ScHse1
Outline: as §1

ScLsb1 = target: ScLsb1
Outline: as §1

ScLsb2 = target: ScLsb2
Outline: as §1

ScLsb3 = target: ScLsb3
Outline: as §1

ScLsb4 = target: ScLsb4
Outline: as §1

ScMyo3 = target: ScMyo3
Outline: as §1

ScMyo5 = target: ScMyo5
Outline: as §1

ScNbp2 = target: ScNbp2
Outline: as §1

ScPex13 = target: ScPex13
Outline: as §1

ScRvs167 = target: ScRvs167
Outline: as §1

ScSho1 = target: ScSho1
Outline: as §1

ScSla1-D1-D2 = target: ScSla1-D1-D2
Outline: as §1

ScSla1-D3 = target: ScSla1-D3
Outline: as §1

SpAbp1-D1 = target: SpAbp1-D1
Outline: as §1

SpBbc1 = target: SpBbc1
Outline: as §1

SpBzz1-D1 = target: SpBzz1-D1
Outline: as §1

SpBzz1-D2 = target: SpBzz1-D2
Outline: as §1

SpCyk3 = target: SpCyk3
Outline: as §1

SpHof1 = target: SpHof1
Outline: as §1

SpHof1-2 = target: SpHof1-2
Outline: as §1

SpHof1-3 = target: SpHof1-3
Outline: as §1

SpHse1 = target: SpHse1
Outline: as §1

SpLsb1 = target: SpLsb1
Outline: as §1

SpLsb4 = target: SpLsb4
Outline: as §1

SpMyo1 = target: SpMyo1
Outline: as §1

SpNbp2 = target: SpNbp2
Outline: as §1

SpPex13 = target: SpPex13
Outline: as §1

SpRvs167 = target: SpRvs167
Outline: as §1

SpSla1-D1-D2 = target: SpSla1-D1-D2
Outline: as §1

SpSla1-D3 = target: SpSla1-D3
Outline: as §1

Binder: RRRIAYPFYPFKKLG
- SPOT peptide array binding signal intensity (AgAbp1): 69
- SPOT peptide array binding signal intensity (AgBbc1): ≤ 0
- SPOT peptide array binding signal intensity (AgBem1-D1): 22
- SPOT peptide array binding signal intensity (AgBzz1-D1): 32.5
- SPOT peptide array binding signal intensity (AgBzz1-D2): 9
- SPOT peptide array binding signal intensity (AgCyk3): 1
- SPOT peptide array binding signal intensity (AgFus1): 337
- SPOT peptide array binding signal intensity (AgHof1): 8.75
- SPOT peptide array binding signal intensity (AgHse1): 914
- SPOT peptide array binding signal intensity (AgLsb1): 1.5
- SPOT peptide array binding signal intensity (AgLsb4): 19.5
- SPOT peptide array binding signal intensity (AgMyo5): 1.75
- SPOT peptide array binding signal intensity (AgNbp2): 124
- SPOT peptide array binding signal intensity (AgRvs167): 6.5
- SPOT peptide array binding signal intensity (AgSho1): 79
- SPOT peptide array binding signal intensity (AgSla1-D1-D2): 22
- SPOT peptide array binding signal intensity (AgSla1-D3): ≤ 0
- SPOT peptide array binding signal intensity (CaAbp1-D1): 482
- SPOT peptide array binding signal intensity (CaAbp1-D2): 238
- SPOT peptide array binding signal intensity (CaBbc1): 0.25
- SPOT peptide array binding signal intensity (CaBem1-D1): 23
- SPOT peptide array binding signal intensity (CaBzz1-D1): 21
- SPOT peptide array binding signal intensity (CaBzz1-D2): 9.5
- SPOT peptide array binding signal intensity (CaCyk3): 1
- SPOT peptide array binding signal intensity (CaFus1): 672
- SPOT peptide array binding signal intensity (CaHof1): 0.5
- SPOT peptide array binding signal intensity (CaHse1): 47.8
- SPOT peptide array binding signal intensity (CaLsb1): ≤ 0
- SPOT peptide array binding signal intensity (CaLsb4): 15
- SPOT peptide array binding signal intensity (CaMyo5): 0.25
- SPOT peptide array binding signal intensity (CaNbp2): 565
- SPOT peptide array binding signal intensity (CaRvs167): 13.3
- SPOT peptide array binding signal intensity (CaRvs167-3): 62.5
- SPOT peptide array binding signal intensity (CaSho1): 486
- SPOT peptide array binding signal intensity (CaSla1-D1-D2): ≤ 0
- SPOT peptide array binding signal intensity (CaSla1-D3): 2.5
- SPOT peptide array binding signal intensity (ScAbp1): 103
- SPOT peptide array binding signal intensity (ScBbc1): ≤ 0
- SPOT peptide array binding signal intensity (ScBem1-D1): 16
- SPOT peptide array binding signal intensity (ScBzz1-D1): 6
- SPOT peptide array binding signal intensity (ScBzz1-D2): 14
- SPOT peptide array binding signal intensity (ScCyk3): 38.5
- SPOT peptide array binding signal intensity (ScFus1): 230
- SPOT peptide array binding signal intensity (ScHof1): 0.5
- SPOT peptide array binding signal intensity (ScHse1): 1700
- SPOT peptide array binding signal intensity (ScLsb1): 3.5
- SPOT peptide array binding signal intensity (ScLsb2): 4
- SPOT peptide array binding signal intensity (ScLsb3): 104
- SPOT peptide array binding signal intensity (ScLsb4): 11
- SPOT peptide array binding signal intensity (ScMyo3): 4
- SPOT peptide array binding signal intensity (ScMyo5): ≤ 0
- SPOT peptide array binding signal intensity (ScNbp2): 173
- SPOT peptide array binding signal intensity (ScPex13): 0.5
- SPOT peptide array binding signal intensity (ScRvs167): 13.3
- SPOT peptide array binding signal intensity (ScSho1): 606
- SPOT peptide array binding signal intensity (ScSla1-D1-D2): ≤ 0
- SPOT peptide array binding signal intensity (ScSla1-D3): ≤ 0
- SPOT peptide array binding signal intensity (SpAbp1-D1): 155
- SPOT peptide array binding signal intensity (SpBbc1): 1
- SPOT peptide array binding signal intensity (SpBzz1-D1): 37
- SPOT peptide array binding signal intensity (SpBzz1-D2): ≤ 0
- SPOT peptide array binding signal intensity (SpCyk3): ≤ 0
- SPOT peptide array binding signal intensity (SpHof1): 37.5
- SPOT peptide array binding signal intensity (SpHof1-2): 12.5
- SPOT peptide array binding signal intensity (SpHof1-3): 225
- SPOT peptide array binding signal intensity (SpHse1): 745
- SPOT peptide array binding signal intensity (SpLsb1): 1.5
- SPOT peptide array binding signal intensity (SpLsb4): 47
- SPOT peptide array binding signal intensity (SpMyo1): 2.5
- SPOT peptide array binding signal intensity (SpNbp2): 394
- SPOT peptide array binding signal intensity (SpPex13): 5.5
- SPOT peptide array binding signal intensity (SpRvs167): 7.33
- SPOT peptide array binding signal intensity (SpSla1-D1-D2): ≤ 0
- SPOT peptide array binding signal intensity (SpSla1-D3): 1.5

Binder: LRWRHKFFLPAIAAI
- SPOT peptide array binding signal intensity (SpBzz1-D2): ≤ 0
- SPOT peptide array binding signal intensity (SpCyk3): 1
- SPOT peptide array binding signal intensity (SpHof1): 33.1
- SPOT peptide array binding signal intensity (SpHof1-2): 2.25
- SPOT peptide array binding signal intensity (SpHof1-3): 830
- SPOT peptide array binding signal intensity (SpHse1): 667
- SPOT peptide array binding signal intensity (SpLsb1): ≤ 0
- SPOT peptide array binding signal intensity (SpLsb4): 21.2
- SPOT peptide array binding signal intensity (SpMyo1): ≤ 0
- SPOT peptide array binding signal intensity (SpNbp2): 41.8
- SPOT peptide array binding signal intensity (SpPex13): 6.25
- SPOT peptide array binding signal intensity (SpRvs167): 1
- SPOT peptide array binding signal intensity (SpSla1-D1-D2): 2
- SPOT peptide array binding signal intensity (SpSla1-D3): ≤ 0
